Bioassay records deposited in PubChem by National Center for Advancing Translational Sciences (NCATS).
TbPYK inhibitor: T. brucei pyruvate kinase inhibition; Q57TT1; TbPYK enzyme, Kinase-Glo Plus ATP luminescence, 45 min; Potency, µM (highest dose often 76.8 µM), without a hit: at the top dose activity, negative = inhibition, most hits filed as inhibitors; actives 0.12% (n = 410,000); AID 624173; also: potency is read from the fitted curve at half-maximal effect; % is scaled to controls: 0 for no effect and ±100 for the full control effect; nearly all actives have a fitted effect of over 50% in size
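Luminescent Kinase-Glo Plus end-point after 45 min room-temperature reaction of T. brucei pyruvate kinase started with 130 uM ADP (final). Buffer TEA 50 mM pH 7.2 with KCl, MgCl2, BSA, Tween-20; titration-based qHTS with fitted concentration-effect curves.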
Cycloheximide cs: affects cycloheximide protein synthesis inhibition readout, counter-screen; cell reporter, cycloheximide protein synthesis inhibition counterscreen; max response, %; actives 12% (n = 300,000); AID 2314; in the data active = max response mostly above about 13%, no sharp cut-off; inactive = mostly below about 14%; also: read at 38.3 µM for the half of the compounds with a filed dose; 0% is about no effect
Giardia FBPA inh: Giardia lamblia aldolase inhibition; A8B2U2; purified Giardia FBPA; Potency, µM (titrated, usually from 59.6 µM), inactives show at the top dose activity, negative = inhibition, actives largely listed as inhibitors; actives 0.71% (n = 290,000); AID 2451; also: potency is read from the fitted curve at half-maximal effect; % is scaled to controls: 0 for no effect and ±100 for the full control effect; nearly all actives have a fitted effect of over 55% in size
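40 nM FBPA preincubated 10 min at RT with compound (up to 57.5 uM final), then substrate plus GAPDH/TPI/NAD/arsenate coupling and diaphorase/resazurin added. Fluorescence read after 20 min at RT, 525/598 nm.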
LmPK inh: LmPK (Leishmania mexicana) enzyme inhibition; Q27686; purified LmPK, Kinase-Glo ATP luminescence, 1 h; Potency, µM (titrated, usually from 57.5 µM), for the others: at the highest dose activity change, negative = inhibition, usual class: inhibitors; actives 0.37% (n = 290,000); AID 1721; also: potency is read from the fitted curve at half-maximal effect; % is scaled to controls: 0 for no effect and ±100 for the full control effect
Target sequence (Q27686 whole entry, looked up): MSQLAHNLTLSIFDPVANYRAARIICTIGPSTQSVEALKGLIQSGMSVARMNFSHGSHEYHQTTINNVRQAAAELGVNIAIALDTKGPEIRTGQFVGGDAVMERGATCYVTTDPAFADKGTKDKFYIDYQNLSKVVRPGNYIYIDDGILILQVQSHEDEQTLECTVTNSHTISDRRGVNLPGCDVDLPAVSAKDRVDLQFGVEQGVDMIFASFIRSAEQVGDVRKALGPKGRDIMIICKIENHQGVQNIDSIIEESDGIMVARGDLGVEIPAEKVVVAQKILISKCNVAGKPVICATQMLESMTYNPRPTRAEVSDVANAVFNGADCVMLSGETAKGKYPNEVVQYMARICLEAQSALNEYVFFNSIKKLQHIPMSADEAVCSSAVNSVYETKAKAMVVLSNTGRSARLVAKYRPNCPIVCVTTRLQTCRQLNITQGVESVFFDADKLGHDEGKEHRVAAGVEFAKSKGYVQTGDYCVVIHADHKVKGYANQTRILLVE
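Purified LmPK (0.1 nM) converted ADP (0.1 mM) to ATP with PEP (0.5 mM) in imidazole buffer pH 7.2 with KCl and MgCl2, 1 h at room temperature. ATP was read by Kinase-Glo luminescence; data normalized to uninhibited and no-enzyme controls.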
Shiga inhibitor: Shiga toxin inhibition; Vero cells, Shiga toxin protein synthesis inhibition reporter; inhibition, % at 38.7 µM; actives 9.2% (n = 290,000); AID 2315; in the data active = inhibition mostly above about 28%, no sharp cut-off; inactive = mostly below about 43%; also: 0% is about no effect
Sm TGR block: S. mansoni TGR enzyme inhibition; Potency, µM (series often up to 114 µM), without a hit: at the highest dose activity change, negative = inhibition, usual class: inhibitors; purified TGR, DTNB reduction, TNB absorbance 405 nm; actives 3% (n = 360,000); AID 485364; also: potency is read from the fitted curve at half-maximal effect; % is scaled to controls: 0 for no effect and ±100 for the full control effect; nearly all actives have a fitted effect of over 60% in size
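First, TGR (20 nM dispensed) and NADPH were mixed with compound. Second, a 15 min room-temperature incubation followed. Third, further NADPH and then DTNB were added to start the reaction. Finally, TNB absorbance was monitored kinetically.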
Numbers without * were called inactive; [ ] = another dose, or the depositor's remark. Only a selection was taken, and hits are over-represented in it overall. Unless noted, calls follow the shape of the dose curve; as a rule, active = well fitted curve in the direction sought with a large enough effect; inconclusive = small, poorly fitted or top-dose-only effect, or another doubt; inactive = no such curve, though single readings can be large; an effect the other way counts as inactive or inconclusive.

Results for O=C(Cc1ccccc1)Nc1cccc([N+](=O)[O-])c1 ?
TbPYK inhibitor: -5%; Cycloheximide cs: 11; Giardia FBPA inh: 0%; LmPK inh: -5%; Shiga inhibitor: 18; Sm TGR block: 6%

How did COc1cc(OC)cc(C(=O)Nc2ccc3c(c2)CCCN3C(=O)c2cccs2)c1 do in these assays?
TbPYK inhibitor: -4%; Cycloheximide cs: -2; LmPK inh: -5%; Shiga inhibitor: 0; Sm TGR block: 0%

What do the screens show for `C/C(=N/N=C(/N)SCc1ccccc1)C(C)(C)C`?
TbPYK inhibitor: -13%; Cycloheximide cs: 27*; Giardia FBPA inh: -10%; LmPK inh: -1%; Shiga inhibitor: 37; Sm TGR block: -2%

What do the screens show for `O=C(CSCc1ccc(Br)cc1)N1CCOCC1`?
TbPYK inhibitor: 2%; Cycloheximide cs: 31*; Giardia FBPA inh: -14%; LmPK inh: -5%; Shiga inhibitor: 64*; Sm TGR block: 0%

Results for COc1ccc([C@]23Cc4ccccc4C(O2)c2c(cc(-c4ccccc4)oc2=O)O3)cc1 ?
Cycloheximide cs: 10; Giardia FBPA inh: -29%[12.9 µM]; LmPK inh: -8%[11.5 µM]; Shiga inhibitor: inactive; Sm TGR block: inconclusive

How did O=C(Nc1c[nH]c2c(Cl)cccc2c1=O)N1CCN(c2ccccn2)CC1 do in these assays?
TbPYK inhibitor: 3%; Cycloheximide cs: 16*; Giardia FBPA inh: 7%; LmPK inh: 4%; Shiga inhibitor: 28; Sm TGR block: -20%

What do the screens show for `CCOC(=O)c1cnc2c(ccc3ccccc32)c1Nc1ccc(C(C)=O)cc1`?
TbPYK inhibitor: 0%; Sm TGR block: -3%

What do the screens show for `CCOc1ccc(C(=O)Nc2ccc(-c3nc4cc(CC)ccc4o3)cc2)cc1`?
TbPYK inhibitor: 3%; Sm TGR block: 5%

Results for CCOc1ccc(NC(=O)c2ccc3snnc3c2)cc1 ?
TbPYK inhibitor: -7%; Cycloheximide cs: 26; Giardia FBPA inh: 0%; LmPK inh: -2%; Shiga inhibitor: 43*; Sm TGR block: -7%

What do the screens show for `Cc1cc(C)c(NC(=O)Cn2c(=O)n(CCCCC(=O)NCc3ccccc3Cl)c(=O)c3ccccc32)c(C)c1`?
TbPYK inhibitor: -3%; Sm TGR block: 1%

What do the screens show for `NC(=S)N/N=C/c1ccc(-c2ccc([N+](=O)[O-])cc2)o1`?
TbPYK inhibitor: -24%; Cycloheximide cs: 13; Giardia FBPA inh: inconclusive; LmPK inh: -18%; Shiga inhibitor: 29; Sm TGR block: 28µM*

How did CSc1ccc(CN(C)CC(=O)Nc2c(F)cccc2F)cc1 do in these assays?
TbPYK inhibitor: -7%; Cycloheximide cs: -2; Giardia FBPA inh: 20µM*; LmPK inh: 1%; Shiga inhibitor: -6; Sm TGR block: 12%

How did CN1CCN(C(c2ccc(F)cc2)c2ccc3cccnc3c2O)CC1 (stereo not drawn) do in these assays?
TbPYK inhibitor: 4%

What do the screens show for `Cc1ccc(-n2ncc(C(=O)NCCc3ccsc3)c2C2CCN(C(=O)OC(C)(C)C)CC2)c(C)c1`?
TbPYK inhibitor: 0%; Sm TGR block: -1%

What do the screens show for `COc1ccc(C(=O)NCc2ccc3c(c2)CCN3C(=O)c2ccncc2)cc1`?
TbPYK inhibitor: -2%; Sm TGR block: 1%

How did O=C(NCc1cccs1)c1ccc2c(c1)N(Cc1ccccc1Cl)C(=O)c1ccccc1S2 do in these assays?
TbPYK inhibitor: -1%; Sm TGR block: 10%

Results for Cc1ccccc1N(CC(=O)NCCSCc1ccco1)S(C)(=O)=O ?
TbPYK inhibitor: -2%; Cycloheximide cs: 8; Giardia FBPA inh: -1%; LmPK inh: 0%; Shiga inhibitor: 23; Sm TGR block: 22µM*

What do the screens show for `CCOC(=O)C(=O)NCc1ccc(/C=C2/N=C(C)C(C(=O)OCC)=C2O)o1`?
TbPYK inhibitor: -4%; Cycloheximide cs: 3; Giardia FBPA inh: inconclusive; LmPK inh: 4%; Shiga inhibitor: -15; Sm TGR block: 32µM*

How did Nc1ccc2c(c1)sc1ccccc12 do in these assays?
TbPYK inhibitor: 1%; Cycloheximide cs: 58*; Giardia FBPA inh: -8%; LmPK inh: 3%; Shiga inhibitor: 82*; Sm TGR block: -2%

How did O=C(N/N=C/c1cccnc1)c1ccc(Cl)c(Cl)c1 do in these assays?
TbPYK inhibitor: -3%

How did CCOc1ccccc1N1CCN(S(=O)(=O)c2ccc(Cl)s2)CC1 do in these assays?
TbPYK inhibitor: -9%; Cycloheximide cs: 17*; Giardia FBPA inh: -3%; LmPK inh: 5%; Shiga inhibitor: 35*; Sm TGR block: -2%

What do the screens show for `COC(=O)c1ccc(C(NC(=O)OCc2ccccc2)/C(C)=C/[C@@H](C)C(=O)N2CCN(C)CC2)cc1` (stereo partly drawn)?
Giardia FBPA inh: -1%

How did O=C(N/N=C/c1cccc(Oc2ccccc2)c1)c1ccccc1F do in these assays?
Cycloheximide cs: 73*; Giardia FBPA inh: -3%; LmPK inh: 6%; Shiga inhibitor: active; Sm TGR block: 8%

What do the screens show for `COc1ccc(CNc2ccc(Br)cc2)cc1`?
TbPYK inhibitor: -5%; Cycloheximide cs: 36*; Giardia FBPA inh: 2%; LmPK inh: -5%; Shiga inhibitor: 126*; Sm TGR block: 0%[57.1 µM]

How did O=C(Nc1ccccc1F)C1COc2ccccc2O1 (stereo not drawn) do in these assays?
TbPYK inhibitor: -1%; Cycloheximide cs: 33*; Giardia FBPA inh: 12%; LmPK inh: -2%; Shiga inhibitor: 43*; Sm TGR block: 1%

How did Cc1cc2nc3c(=O)[nH]c(=O)[nH]c3nc2c([N+](=O)[O-])c1N do in these assays?
TbPYK inhibitor: -7%; Cycloheximide cs: -2; Giardia FBPA inh: 5µM*; LmPK inh: 3%; Shiga inhibitor: -12; Sm TGR block: -27%

What do the screens show for `Cc1cnc(CNC(=O)CC2C(=O)NCCN2Cc2ccccc2C(F)(F)F)cn1` (stereo not drawn)?
TbPYK inhibitor: 2%; Cycloheximide cs: -2; LmPK inh: 1%; Shiga inhibitor: -1; Sm TGR block: 11µM*

What do the screens show for `Cc1ccc(-c2noc(CCC(=O)Nc3ccc4c(c3)OCO4)n2)cc1`?
TbPYK inhibitor: -4%; Cycloheximide cs: 2; Giardia FBPA inh: 0%; LmPK inh: 1%; Shiga inhibitor: 19; Sm TGR block: 0%

Results for COc1ccc(C2=NN(C(=O)c3ccccc3)C(c3ccc(OC)c(OC)c3)C2)c(O)c1 (stereo not drawn) ?
TbPYK inhibitor: 0%; Cycloheximide cs: -4; Giardia FBPA inh: -3%; LmPK inh: -6%; Shiga inhibitor: -4; Sm TGR block: 5%
